Hit rate of the full screen: of about 5,500 compounds, about 2,000 (36%) were called active. Inconclusive results (about 18%) are left out. Cut-off read from the data, not from the text of the source: active = normalized growth mostly below about 0.91 (no sharp cut-off); inconclusive = no clear call, values can overlap the other calls; inactive = mostly above about 0.92. The list shows a part of the results.
Test: chemical genetic growth profiling, strain panel (AID 1159580);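 note: tested at 20 µM; growth read once vehicle control cultures reached saturation at 30 °C; 1 = growth at the plate median or of vehicle wells; lower values mean less growth of the strain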
Conditions: growth OD
[1] = S. cerevisiae deletion strains, locus YDL101C, strain DUN1, hits give low values
[2] = S. cerevisiae deletion strains, locus YHR030C, strain SLT2, hits give low values

Measured: normalized growth

N#Cc1ccc2[nH]cc(CCN(Cc3ccccc3)Cc3ccccc3)c2c1
inactive: S. cerevisiae deletion strains, locus YAR019C, strain CDC15, hits give low values 0.989 | S. cerevisiae deletion strains, locus YBL105C, strain PKC1, hits give low values 0.991 | S. cerevisiae deletion strains, locus YBR135W, strain CKS1, hits give low values 0.99 | S. cerevisiae deletion strains, locus YBR136W, strain MEC1, hits give low values 0.984 | S. cerevisiae deletion strains, locus YBR160W, strain CDC28, hits give low values 0.989 | S. cerevisiae deletion strains, locus YDL017W, strain CDC7, hits give low values 0.99 | S. cerevisiae deletion strains, locus YDL028C, strain MPS1, hits give low values 0.977 | [1] 0.98 | S. cerevisiae deletion strains, locus YDL108W, strain KIN28, hits give low values 0.983 | S. cerevisiae deletion strains, locus YDL132W, strain cdc53, hits give low values 0.985 | S. cerevisiae deletion strains, locus YDL214C, strain PRR2, hits give low values 0.943 | S. cerevisiae deletion strains, locus YDR052C, strain DBF4, hits give low values 0.992 | S. cerevisiae deletion strains, locus YDR054C, strain cdc34, hits give low values 0.978 | S. cerevisiae deletion strains, locus YDR226W, strain ADK1, hits give low values 0.978 | S. cerevisiae deletion strains, locus YDR477W, strain SNF1, hits give low values 0.969 | S. cerevisiae deletion strains, locus YER123W, strain YCK3, hits give low values 0.918 | S. cerevisiae deletion strains, locus YER133W, strain GLC7, hits give low values 0.964 | S. cerevisiae deletion strains, locus YFL009W, strain cdc4, hits give low values 0.982 | S. cerevisiae deletion strains, locus YFL029C, strain CAK1, hits give low values 0.986 | S. cerevisiae deletion strains, locus YFR003C, strain YPI1, hits give low values 0.992 | S. cerevisiae deletion strains, locus YFR019W, strain FAB1, hits give low values 0.967 | S. cerevisiae deletion strains, locus YFR028C, strain CDC14, hits give low values 0.982 | S. cerevisiae deletion strains, locus YGR040W, strain KSS1, hits give low values 0.956 | S. cerevisiae deletion strains, locus YGR052W, strain FMP48, hits give low values 1.05 | S. cerevisiae deletion strains, locus YGR092W, strain DBF2, hits give low values 0.943 | [2] 1.13 | S. cerevisiae deletion strains, locus YHR079C, strain IRE1, hits give low values 1.07 | S. cerevisiae deletion strains, locus YHR082C, strain KSP1, hits give low values 1.05 | S. cerevisiae deletion strains, locus YHR205W, strain SCH9, hits give low values 0.962 | S. cerevisiae deletion strains, locus YIL147C, strain SLN1, hits give low values 0.987 | S. cerevisiae deletion strains, locus YJL095W, strain BCK1, hits give low values 1.07 | S. cerevisiae deletion strains, locus YJL128C, strain PBS2, hits give low values 0.953 | S. cerevisiae deletion strains, locus YJL157C, strain FAR1, hits give low values 0.954 | S. cerevisiae deletion strains, locus YJR016C, strain ILV3, hits give low values 0.991 | S. cerevisiae deletion strains, locus YJR066W, strain TOR1 (second series), hits give low values 0.926 | S. cerevisiae deletion strains, locus YJR066W, strain TOR1, hits give low values 1.07 | S. cerevisiae deletion strains, locus YKL048C, strain ELM1, hits give low values 0.964 | S. cerevisiae deletion strains, locus YKL067W, strain YNK1, hits give low values 0.969 | S. cerevisiae deletion strains, locus YKL101W, strain HSL1, hits give low values 0.954 | S. cerevisiae deletion strains, locus YKL193C, strain SDS22, hits give low values 0.987 | S. cerevisiae deletion strains, locus YKL203C, strain TOR2, hits give low values 1.04 | S. cerevisiae deletion strains, locus YLR113W, strain HOG1, hits give low values 1.01 | S. cerevisiae deletion strains, locus YLR133W, strain CKI1, hits give low values 0.98 | S. cerevisiae deletion strains, locus YLR403W, strain SFP1, hits give low values 0.962 | S. cerevisiae deletion strains, locus YML070W, strain DAK1, hits give low values 0.95 | S. cerevisiae deletion strains, locus YMR001C, strain CDC5, hits give low values 0.988 | S. cerevisiae deletion strains, locus YMR205C, strain PFK2 (second series), hits give low values 0.972 | S. cerevisiae deletion strains, locus YMR277W, strain FCP1, hits give low values 0.993 | S. cerevisiae deletion strains, locus YNL006W, strain LST8, hits give low values 0.983 | S. cerevisiae deletion strains, locus YNL020C, strain ARK1, hits give low values 0.98 | S. cerevisiae deletion strains, locus YNL161W, strain CBK1, hits give low values 0.993 | S. cerevisiae deletion strains, locus YNL183C, strain NPR1, hits give low values 1.05 | S. cerevisiae deletion strains, locus YNL207W, strain RIO2, hits give low values 0.979 | S. cerevisiae deletion strains, locus YNL222W, strain SSU72, hits give low values 0.986 | S. cerevisiae deletion strains, locus YNL307C, strain MCK1 (second series), hits give low values 0.98 | S. cerevisiae deletion strains, locus YOL078W, strain AVO1, hits give low values 0.987 | S. cerevisiae deletion strains, locus YOL136C, strain PFK27, hits give low values 0.957 | S. cerevisiae deletion strains, locus YOR061W, strain CKA2, hits give low values 0.955 | S. cerevisiae deletion strains, locus YOR119C, strain RIO1, hits give low values 1.01 | S. cerevisiae deletion strains, locus YOR231W, strain MKK1, hits give low values 1.06 | S. cerevisiae deletion strains, locus YOR329C, strain SCD5, hits give low values 0.993 | S. cerevisiae deletion strains, locus YPL031C, strain PHO85, hits give low values 0.97 | S. cerevisiae deletion strains, locus YPL153C, strain RAD53, hits give low values 0.954 | S. cerevisiae deletion strains, locus YPL204W, strain HRR25, hits give low values 0.97 | S. cerevisiae deletion strains, locus YPL209C, strain IPL1, hits give low values 0.994 | S. cerevisiae deletion strains, locus YPL256C, strain CLN2, hits give low values 1.05 | S. cerevisiae deletion strains, locus YPR025C, strain CCL1, hits give low values 0.992 | S. cerevisiae deletion strains, locus YPR106W, strain ISR1, hits give low values 0.984 | S. cerevisiae deletion strains, locus YPR111W, strain DBF20, hits give low values 0.976 | S. cerevisiae deletion strains, strain NNK1, hits give low values 0.983 | S. cerevisiae deletion strains, strain TSCII, hits give low values 0.993

N#CCS(=O)(=O)c1cccs1
inactive: S. cerevisiae deletion strains, locus YAL013W, strain DEP1, hits give low values 0.988 | S. cerevisiae deletion strains, locus YBR229C, strain ROT2, hits give low values 1 | [1] 0.983 | S. cerevisiae deletion strains, locus YDR150W, strain NUM1, hits give low values 0.94 | S. cerevisiae deletion strains, locus YEL061C, strain CIN8, hits give low values 1.01 | S. cerevisiae deletion strains, locus YGR078C, strain PAC10, hits give low values 0.979 | [2] 0.996 | S. cerevisiae deletion strains, locus YHR087W, strain rtc3, hits give low values 1 | S. cerevisiae deletion strains, locus YJR043C, strain POL32, hits give low values 0.949 | S. cerevisiae deletion strains, locus YJR075W, strain HOC1, hits give low values 0.993 | S. cerevisiae deletion strains, locus YLR039C, strain RIC1, hits give low values 1.1 | S. cerevisiae deletion strains, locus YLR058C, strain SHM2 (second series), hits give low values 1 | S. cerevisiae deletion strains, locus YLR085C, strain ARP6, hits give low values 0.999 | S. cerevisiae deletion strains, locus YLR262C, strain YPT6, hits give low values 1.12 | S. cerevisiae deletion strains, locus YML094W, strain GIM5, hits give low values 0.975 | S. cerevisiae deletion strains, locus YMR219W, strain ESC1, hits give low values 1 | S. cerevisiae deletion strains, locus YMR263W, strain SAP30, hits give low values 0.961 | S. cerevisiae deletion strains, locus YNL153C, strain GIM3, hits give low values 0.968 | S. cerevisiae deletion strains, locus YNL298W, strain CLA4 (second series), hits give low values 1 | S. cerevisiae deletion strains, locus YNL322C, strain KRE1, hits give low values 1.02 | S. cerevisiae deletion strains, locus YNR030W, strain Alg12, hits give low values 0.989 | S. cerevisiae deletion strains, locus YPL055C, strain LGE1, hits give low values 0.92 | S. cerevisiae deletion strains, locus YPL241C, strain CIN2, hits give low values 0.983 | S. cerevisiae deletion strains, locus YPR135W, strain CTF4, hits give low values 0.885 | S. cerevisiae strains, strain wild type, hits give low values 1.01
